Source: ChEMBL document CHEMBL1961873, “Compounds: GSK PKIS; Assays: Nanosyn kinase panel” (2012)

Tests used:
[1] = molecular target: RAC-alpha serine/threonine-protein kinase (Homo sapiens) (UniProt P31749); details: at 0.1 µM
[2] = molecular target: RAC-alpha serine/threonine-protein kinase (Homo sapiens) (UniProt P31749); details: at 1 µM
[3] = molecular target: RAC-beta serine/threonine-protein kinase (Homo sapiens) (UniProt P31751); details: at 0.1 µM
[4] = molecular target: RAC-beta serine/threonine-protein kinase (Homo sapiens) (UniProt P31751); details: at 1 µM
[5] = molecular target: RAC-gamma serine/threonine-protein kinase (Homo sapiens) (UniProt Q9Y243); details: at 0.1 µM
Chain of RAC-gamma serine/threonine-protein kinase (Homo sapiens) (Q9Y243 whole entry): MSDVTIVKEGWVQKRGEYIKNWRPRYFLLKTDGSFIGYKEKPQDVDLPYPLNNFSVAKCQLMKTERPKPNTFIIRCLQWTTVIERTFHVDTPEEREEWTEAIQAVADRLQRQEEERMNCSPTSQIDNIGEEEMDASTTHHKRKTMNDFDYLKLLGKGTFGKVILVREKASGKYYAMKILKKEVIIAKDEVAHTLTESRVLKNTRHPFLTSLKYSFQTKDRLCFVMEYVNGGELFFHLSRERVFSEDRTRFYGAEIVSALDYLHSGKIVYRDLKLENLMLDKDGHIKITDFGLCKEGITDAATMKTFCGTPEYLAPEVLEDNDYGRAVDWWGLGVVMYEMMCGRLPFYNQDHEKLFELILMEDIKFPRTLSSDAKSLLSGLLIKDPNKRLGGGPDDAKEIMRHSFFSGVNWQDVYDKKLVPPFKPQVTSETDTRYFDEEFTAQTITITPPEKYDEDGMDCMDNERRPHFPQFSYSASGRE

[6] = molecular target: RAC-gamma serine/threonine-protein kinase (Homo sapiens) (UniProt Q9Y243); details: at 1 µM
[7] = molecular target: G protein-coupled receptor kinase 6 (Homo sapiens) (UniProt P43250); details: at 0.1 µM
Chain of G protein-coupled receptor kinase 6 (Homo sapiens) (P43250 whole entry, looked up): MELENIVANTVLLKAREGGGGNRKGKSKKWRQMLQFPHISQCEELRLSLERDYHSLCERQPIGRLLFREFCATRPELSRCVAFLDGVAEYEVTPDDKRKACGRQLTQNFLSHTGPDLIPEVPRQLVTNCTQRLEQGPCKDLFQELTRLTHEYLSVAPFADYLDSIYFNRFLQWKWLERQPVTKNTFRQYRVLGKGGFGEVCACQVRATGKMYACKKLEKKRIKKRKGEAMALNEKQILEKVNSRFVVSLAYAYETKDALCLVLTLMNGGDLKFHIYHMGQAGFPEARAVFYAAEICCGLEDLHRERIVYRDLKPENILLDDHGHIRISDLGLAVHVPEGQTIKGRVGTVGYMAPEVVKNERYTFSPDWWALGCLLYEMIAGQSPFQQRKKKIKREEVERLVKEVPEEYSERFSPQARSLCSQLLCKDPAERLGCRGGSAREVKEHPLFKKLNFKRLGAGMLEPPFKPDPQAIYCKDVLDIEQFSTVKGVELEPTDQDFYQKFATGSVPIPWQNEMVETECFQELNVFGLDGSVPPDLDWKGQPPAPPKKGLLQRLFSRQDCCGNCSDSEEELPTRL

[8] = molecular target: G protein-coupled receptor kinase 6 (Homo sapiens) (UniProt P43250); details: at 1 µM
[9] = molecular target: T1, Rhodopsin kinase GRK7 (Homo sapiens) (UniProt Q8WTQ7); details: at 0.1 µM
T1 sequence (whole entry): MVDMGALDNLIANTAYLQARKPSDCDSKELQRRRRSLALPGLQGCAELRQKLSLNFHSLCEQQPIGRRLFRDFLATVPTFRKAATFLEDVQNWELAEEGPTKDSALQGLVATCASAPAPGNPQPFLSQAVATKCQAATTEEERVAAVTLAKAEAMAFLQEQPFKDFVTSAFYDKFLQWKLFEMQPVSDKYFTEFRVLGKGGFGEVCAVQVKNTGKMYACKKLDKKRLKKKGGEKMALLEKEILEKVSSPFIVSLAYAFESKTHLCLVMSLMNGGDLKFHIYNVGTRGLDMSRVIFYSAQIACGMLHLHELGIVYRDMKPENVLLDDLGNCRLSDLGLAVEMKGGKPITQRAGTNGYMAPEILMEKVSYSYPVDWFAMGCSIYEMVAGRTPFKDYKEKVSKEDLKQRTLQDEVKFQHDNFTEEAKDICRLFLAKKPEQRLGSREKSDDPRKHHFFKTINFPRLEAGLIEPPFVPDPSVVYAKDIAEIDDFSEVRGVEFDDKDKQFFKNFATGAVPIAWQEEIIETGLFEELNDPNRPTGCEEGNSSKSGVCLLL

[10] = molecular target: T1, Rhodopsin kinase GRK7 (Homo sapiens); details: at 1 µM

Chain of RAC-beta serine/threonine-protein kinase (Homo sapiens) (P31751 whole entry): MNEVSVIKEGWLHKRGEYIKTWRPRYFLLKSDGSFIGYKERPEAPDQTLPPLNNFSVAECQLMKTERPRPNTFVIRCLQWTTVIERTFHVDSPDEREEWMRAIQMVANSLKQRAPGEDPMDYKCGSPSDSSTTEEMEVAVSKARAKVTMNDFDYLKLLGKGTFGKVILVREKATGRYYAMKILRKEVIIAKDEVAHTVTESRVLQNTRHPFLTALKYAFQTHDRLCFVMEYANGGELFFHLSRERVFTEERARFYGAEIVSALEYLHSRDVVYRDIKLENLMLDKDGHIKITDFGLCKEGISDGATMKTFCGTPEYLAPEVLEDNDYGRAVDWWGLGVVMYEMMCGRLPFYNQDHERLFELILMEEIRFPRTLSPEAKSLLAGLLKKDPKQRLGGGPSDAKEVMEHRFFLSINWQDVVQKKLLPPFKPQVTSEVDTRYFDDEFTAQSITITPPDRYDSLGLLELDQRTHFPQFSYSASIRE
Chain of RAC-alpha serine/threonine-protein kinase (Homo sapiens) (P31749 whole entry): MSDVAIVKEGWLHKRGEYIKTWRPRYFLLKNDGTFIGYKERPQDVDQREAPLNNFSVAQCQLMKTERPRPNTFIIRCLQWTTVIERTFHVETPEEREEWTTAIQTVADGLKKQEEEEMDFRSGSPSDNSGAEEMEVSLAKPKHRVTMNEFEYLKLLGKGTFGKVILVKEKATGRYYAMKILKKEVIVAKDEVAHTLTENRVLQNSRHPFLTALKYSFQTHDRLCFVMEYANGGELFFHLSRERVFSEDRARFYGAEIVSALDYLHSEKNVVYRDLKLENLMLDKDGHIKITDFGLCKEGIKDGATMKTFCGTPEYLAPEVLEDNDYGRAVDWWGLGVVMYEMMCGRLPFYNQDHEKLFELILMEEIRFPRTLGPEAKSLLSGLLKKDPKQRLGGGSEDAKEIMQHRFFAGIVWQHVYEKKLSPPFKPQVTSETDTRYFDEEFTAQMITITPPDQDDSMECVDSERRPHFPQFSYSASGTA

| SMILES | inhibition [1] [%] | inhibition [2] [%] | inhibition [3] [%] | inhibition [4] [%] | inhibition [5] [%] | inhibition [6] [%] | inhibition [7] [%] | inhibition [8] [%] | inhibition [9] [%] | inhibition [10] [%] |
| --- | --- | --- | --- | --- | --- | --- | --- | --- | --- | --- |
| CC(C)c1ccc(Nc2nccc(-c3cnn4ncccc34)n2)cc1 | 0.38 | 0.64 | 1.28 | 1.13 | 1.09 | 1.51 | 4.74 | 3.14 | 2.17 | 3.19 |
| CN(C)CCCn1c(-c2nonc2N)nc2cnccc21 | 0.01 | 1.38 | 1.85 | 3.82 | 0.92 | 1.84 | 3.78 | 3.55 | 2.61 | 5.07 |
| O=C(Nc1ccc(Oc2ccc3[nH]c(NC(=O)c4ccco4)nc3c2)cc1)Nc1cc(C(F)(F)F)ccc1F | -3.62 | -0.4 | -3.05 | -2.64 | -3.47 | -4.94 | 0.72 | -4.1 | -0.48 | -4.51 |
| COc1cc2ncn(-c3cc(OCc4ccccc4S(C)(=O)=O)c(C#N)s3)c2cc1OC | 1.44 | 1.02 | 2.07 | 1.33 | 2.7 | 1.68 | 13.8 | 3.6 | 8.51 | 40.4 |
| CN(C)C(=O)O[C@@H]1CN[C@@H](C#Cc2cc3ncnc(Nc4ccc(OCc5cccc(F)c5)c(Cl)c4)c3s2)C1 | -0.54 | -0.11 | 0 | -1.02 | -0.71 | 0.16 | 0.14 | -1.42 | -2.8 | 11.4 |
| CCn1c(-c2nonc2N)nc2ccc(F)cc21 | 0.42 | 0.42 | 1.94 | 2.93 | 1.09 | 2.41 | 9.58 | 11.3 | 5.6 | 11.3 |
| NS(=O)(=O)c1cccc(Nc2cc(-c3ccc(F)cc3)n[nH]2)c1 | 1.57 | 2.41 | 3.5 | 2.66 | 2.29 | 3.03 | 4.03 | 8.09 | 2.68 | 5.14 |
| O=C1Nc2ccc(-c3cccnc3)cc2C1=Cc1cc(Br)c(O)c(Br)c1 | 1.65 | 2.74 | 1.49 | 2.84 | 1.24 | 1.67 | 11.3 | 46.1 | 20 | 60.3 |
| CCS(=O)(=O)c1ccc(OC)c(Nc2ncc(-c3cccc(OC)c3)o2)c1 | 0.36 | 0.85 | 1.41 | 0.82 | 1.04 | -0.57 | -1.06 | -5 | -0.18 | -8.47 |
| COc1cccc(-n2nc(C)c3c(N/N=C(\C)c4ccncc4)ncnc32)c1 | -0.15 | -0.16 | -0.34 | 0.3 | -0.78 | 3.59 | 0.75 | 1.13 | 3.79 | 0.01 |
| O=C1Nc2ccccc2/C1=C/Nc1ccc2[nH]c(=O)[nH]c2c1 | 0.44 | 0.45 | 1.75 | 2.21 | 1 | 1.86 | 8.17 | 23.7 | 4.17 | 15.9 |
| NS(=O)(=O)c1ccc(Nc2cc(-c3cccc(O)c3)n[nH]2)cc1 | 0.91 | 0.58 | 1.64 | 3.28 | 2.49 | 1.75 | 1.19 | 3.55 | 3.02 | 5.39 |
| Cc1ccc2c(c1)/C(=N/Nc1ccc(S(N)(=O)=O)cc1)C(=O)N2 | 0.76 | -0.7 | 2.19 | -0.04 | -1.25 | 0.38 | -0.52 | -1.05 | 0.29 | 4.95 |
| OCc1ccc(-c2nc(-c3ccccn3)c(-c3ccc4c(c3)OCO4)[nH]2)cc1 | 1.19 | 1.53 | 2.08 | 2.51 | 1.57 | 0.86 | 0.03 | 1.18 | 2.93 | -2.28 |
| COC(=O)c1cncc(/C=C/c2c(C)cc(O)cc2C)c1 | 1.01 | 0.52 | 1.09 | 1.16 | 1.47 | 1.17 | 7.47 | 9.38 | 3.31 | 3.95 |
| COc1cccc(-n2ncc3c(N/N=C/c4ccc(C)cc4)ncnc32)c1 | 1.26 | 0.76 | 1.76 | 1.75 | 0.43 | 1.94 | 4.73 | 5.93 | 11.7 | 7.9 |
| N#Cc1c(NC(=O)c2ccccc2F)sc2c1CCCC2 | -0.97 | -1.21 | -1.71 | -1.01 | -1.05 | -0.44 | 1.29 | 2.2 | 2.28 | -1.97 |

| SMILES | inhibition [1] [%] | inhibition [2] [%] | inhibition [3] [%] | inhibition [4] [%] | inhibition [5] [%] | inhibition [6] [%] | inhibition [7] [%] | inhibition [8] [%] | inhibition [9] [%] | inhibition [10] [%] |
| --- | --- | --- | --- | --- | --- | --- | --- | --- | --- | --- |
| FC(F)(F)c1ccc(-c2nn3ncccc3c2-c2ccnc(Nc3ccc4c(c3)OCCO4)n2)cc1 | 0.91 | 0.98 | 0.17 | 0.25 | -0.63 | -0.79 | 1.14 | 12.6 | 4.88 | 11.6 |
| CN1CCN(C(=O)c2ccc(NC(=O)Nc3ccc(N(C)c4ccnc(Nc5ccc(CS(C)(=O)=O)cc5)n4)cc3)cc2)CC1 | 0.3 | -0.86 | -0.33 | 1.06 | 0.49 | 1.64 | 2.2 | 1.86 | 4.4 | 0.44 |
| NS(=O)(=O)c1ccc(NC=C2C(=O)Nc3ccc4ncsc4c32)cc1 | 1.23 | -0.15 | 2.3 | 2.59 | 0.79 | 2.77 | 6.28 | 35.5 | 6.78 | 22.4 |
| NC(=O)c1cccc(Nc2nccc(Nc3cccc(F)c3)n2)c1 | 0.22 | -0.29 | 0.22 | 0.58 | 0.47 | 3.46 | 2.83 | 0.77 | 4.02 | 2.39 |
| NS(=O)(=O)c1cccc(-c2cc3ccncc3cc2OCc2ccccc2)c1 | 1.37 | 0.84 | 1.79 | 2.65 | 2.96 | 0.32 | 0.24 | 2.95 | 2.9 | 4.85 |
| Cc1ccc2c(-c3ccnc(Nc4ccc5c(c4)OCCO5)n3)c(-c3ccc(C(F)(F)F)cc3)nn2n1 | 1.37 | 1.23 | 1.5 | 1.65 | 1.43 | -4.48 | 0.55 | 2.19 | 5.75 | 2.78 |
| Cc1cc(O)cc(C)c1/C=C/c1cncc(C(=O)N(C)C)c1 | 0.52 | 0.6 | 2.14 | 0.78 | 1.44 | 1.3 | 3.76 | 0.05 | 0 | -6.95 |
| Cc1ccc(Nc2ccnc(Nc3cccc(C(N)=O)c3)n2)cc1O | -3.35 | -2.06 | -1.66 | -2.15 | -2.03 | -1.07 | 1.49 | 6.26 | 1.62 | 0.17 |
| Cc1ccc(C(=O)NC2CC2)cc1-c1ccc2[nH]ncc2c1 | -2.21 | -1.97 | -3.64 | -3.23 | -4.12 | 0.95 | 1.1 | -1.57 | -1.33 | -8.83 |
| CS(=O)(=O)CCNCc1nc(-c2ccc3ncnc(Nc4ccc(OCc5cccc(C(F)(F)F)c5)cc4)c3c2)cs1 | 0.2 | -0.66 | -0.39 | 0.39 | 0.84 | 1.91 | 0.43 | 0.06 | 3.85 | -1.01 |
| COc1cccc(-n2ncc3c(N/N=C/c4ccc(S(C)(=O)=O)cc4)ncnc32)c1 | -3.17 | -2.91 | -3.17 | -2.73 | -8.29 | -3.66 | 1.17 | -1.78 | -0.35 | 0.56 |
| O=S(=O)(CCOCc1ccc(-c2ccc3ncnc(Nc4ccc(OCc5cccc(F)c5)c(Cl)c4)c3c2)o1)c1ccccc1 | -0.1 | -0.35 | 0.2 | 1.21 | -0.84 | 3.06 | 0.84 | 0.78 | 7.97 | 4.68 |
| [O-][S+]1CCN(Cc2ccc(-c3ccc4ncnc(Nc5ccc(OCc6ccccc6)c(Cl)c5)c4c3)o2)CC1 | 0.1 | -0.3 | 0.29 | 1.29 | 0.15 | 2.06 | -0.03 | 1.12 | 7.76 | -2.22 |
| CN(c1ccc(NC(=O)Nc2ccc(OC(F)(F)F)cc2)cc1)c1ccnc(Nc2cccc(S(N)(=O)=O)c2)n1 | 0.77 | 0.88 | 0.51 | 1.22 | 0.16 | 2.79 | -5.14 | -2.97 | 3.47 | -1.66 |
| COc1cc(Nc2nccc(-c3cnn4ncccc34)n2)cc(OC)c1 | 0.23 | 0.24 | 0.16 | 0.1 | 0.27 | 1.18 | 0.91 | -0.01 | 6.32 | 9.43 |
| COc1cc2ncnc(Nc3ccc4c(cnn4Cc4ccccc4)c3)c2cc1OC | -0.49 | 0.77 | 0.99 | 1 | 0.08 | 2.09 | -0.46 | 2.17 | 9.43 | 2.89 |
